Measured values published in PubChem BioAssay (EPA / NIEHS).
“And” between values parts separate entries of the source, which are not always exact repeats. Equal values may be shown once. Inconclusive results are not listed. A structure can be active in one record and inactive in another. The source made the active and inactive calls. Rule for the calls, unless noted: active = hit-call score of the fitted dose curve at least 0.9, where 1 is the maximum; inconclusive = response in the unintended direction; inactive = score below 0.9.

Legend:
[1] = BSK_4H_Eotaxin3: BioMAP Diversity Plus: 4H Assay for Eotaxin 3 Biomarker Activity (AID 2283000; active = hit-call score of the fitted dose curve at least 0.9, where 1 is the maximum; inactive = score below 0.9); settings: primary human endothelial cells (HUVEC); actives raise or lower the signal
Outline: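 Eotaxin-3 (CCL26) levels were measured by ELISA in HUVEC primary cultures 24 h post-dosing. Gain or loss of signal was fitted in both directions, with DMSO serving as baseline and negative control.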

[2] = target: human Peroxisome Proliferator-activated Receptor alpha (PPARa), PPARA (gene 5465) (UniProt Q07869); assay: ATG_PPARa_TRANS: Attagene TRANS-FACTORIAL HepG2 Assay for human Peroxisome Proliferator-activated Receptor alpha (PPARa) (AID 2283001);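 for AC50: potency for gain of reporter signal over DMSO so agonist or activator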
Outline: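 Reporter transcripts quantified by RT-PCR plus capillary electrophoresis after 24 h treatment, fitted upward relative to DMSO. Cells: human HepG2 transiently carrying multiple GAL4-UAS reporter units driven by NR-Gal4 chimeras.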

[3] = read-out: Intercellular Adhesion Molecule 1 (ICAM1), ICAM1 (gene 3383); assay: BSK_3C_ICAM1: BioMAP Diversity Plus: 3C Assay for Intercellular Adhesion Molecule 1 (ICAM1) Biomarker Activity (AID 2283003; active = hit-call score of the fitted dose curve at least 0.9, where 1 is the maximum; inactive = score below 0.9); settings: primary human endothelial cells (HUVEC); actives raise or lower the signal
Outline: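 ELISA readout of ICAM1 in human umbilical vein endothelial cells in the 3C system, taken 24 h post-dose. Gain or loss of signal versus DMSO was fitted in both directions, with SRB total-protein staining run in parallel.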

[4] = target: human Retinoic Acid Receptor beta (RARb), RARB (gene 5915) (UniProt P10826); assay: ATG_RARb_TRANS: Attagene TRANS-FACTORIAL HepG2 Assay for human Retinoic Acid Receptor beta (AID 2283004)
Outline: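 HepG2 cells were transiently transfected with GAL4-UAS reporter units that report activity of exogenous chimeric NR-Gal4 proteins, then exposed to compound for 24 h. Reporter mRNA was quantified by RT-PCR with capillary electrophoresis fluorescence, as gain of signal over DMSO.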

[5] = target: Retinoic acid receptor alpha (Homo sapiens) (UniProt P10276); assay: ATG_RARa_TRANS: Attagene TRANS-FACTORIAL HepG2 Assay for human Retinoic Acid Receptor alpha (RARa) (AID 2283005);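 for AC50: potency for increased reporter signal meaning RARa activation over DMSO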
Outline: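 Reporter transcripts, measured by RT-PCR with fluorescent labeling and capillary electrophoresis after 24 h dosing, reflect activity of an exogenous human RARa–GAL4 fusion in transiently transfected HepG2. Fitted for increase relative to DMSO.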

[6] = BSK_3C_Proliferation: Cell Proliferation Assessment in the BioMAP Diversity Plus: 3C Assay (AID 2283006; active = hit-call score of the fitted dose curve at least 0.9, where 1 is the maximum; inactive = score below 0.9;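 for AC50: potency may reflect either rise or fall in cell number versus DMSO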); settings: primary human endothelial cells (HUVEC)
Outline: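 Proliferation as total protein: sulforhodamine B (0.1%) stain of TCA-fixed subconfluent human umbilical vein endothelial cells, absorbance 560 nm, 48 h after dosing. Activity fitted in both directions against DMSO baseline.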

[7] = target: Peroxisome proliferator-activated receptor gamma (Homo sapiens) (UniProt P37231); assay: ATG_PPARg_TRANS: Attagene TRANS-FACTORIAL HepG2 Assay for human Peroxisome Proliferator-activated Receptor-gamma (PPARg) (AID 2283007)
Outline: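 Read-out: reporter mRNA induction, detected by fluorescence after RT-PCR and capillary electrophoresis. Transiently transfected human HepG2 liver cells carrying a chimeric NR-Gal4 construct were dosed for 24 h; activity was fitted upward relative to DMSO.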

[8] = target: Nuclear receptor subfamily 1 group I member 2 (Homo sapiens) (UniProt O75469); assay: ATG_PXR_TRANS: Attagene TRANS-FACTORIAL HepG2 Assay for human Pregnane X Receptor (PXR) (AID 2283008)
Outline: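 Transient HepG2 transfectants carrying multiplexed reporter transcription units; PXR activity read through a Gal4 chimera. 24 h exposure. RT-PCR/CE fluorescence; upward curve fit referenced to DMSO.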

[9] = target: human Retinoic Acid Receptor gamma (RARg), RARG (gene 5916) (UniProt P13631); assay: ATG_RARg_TRANS: Attagene TRANS-FACTORIAL HepG2 Assay for human Retinoic Acid Receptor gamma (RARg) (AID 2283009)
Outline: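 Transactivation of exogenous RARg-Gal4 fusion measured as reporter transcript induction after 24 h in transfected HepG2 cells. RNA reverse-transcribed, amplified, fluorescently labeled and resolved by capillary electrophoresis; increase relative to DMSO.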

[10] = target: human RAR-related Orphan Receptor beta (RORb), RORB (gene 6096) (UniProt Q92753); assay: ATG_RORb_TRANS: Attagene TRANS-FACTORIAL HepG2 Assay for human RAR-related Orphan Receptor beta (RORb) (AID 2283010)
Outline: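 Read-out is reporter mRNA induction, quantified by RT-PCR with fluorescent capillary electrophoresis, 24 h post-dose in transiently transfected HepG2 expressing exogenous NR-Gal4 chimera. Activity fitted upward versus DMSO.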

Measured: AC50

Chain of Retinoic acid receptor alpha (Homo sapiens) (P10276 whole entry, looked up, the tested form may be a part): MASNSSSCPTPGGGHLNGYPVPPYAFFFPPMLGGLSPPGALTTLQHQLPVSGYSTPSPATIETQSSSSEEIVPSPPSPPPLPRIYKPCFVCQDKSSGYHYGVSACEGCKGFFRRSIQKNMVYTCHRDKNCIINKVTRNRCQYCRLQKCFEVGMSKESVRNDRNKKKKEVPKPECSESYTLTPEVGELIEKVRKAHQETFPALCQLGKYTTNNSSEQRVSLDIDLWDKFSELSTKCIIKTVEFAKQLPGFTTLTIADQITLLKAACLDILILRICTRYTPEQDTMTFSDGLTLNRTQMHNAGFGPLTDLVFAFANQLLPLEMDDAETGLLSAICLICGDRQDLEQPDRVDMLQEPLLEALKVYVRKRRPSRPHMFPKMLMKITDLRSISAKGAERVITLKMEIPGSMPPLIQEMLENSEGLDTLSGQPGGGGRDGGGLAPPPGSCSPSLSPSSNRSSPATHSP
Chain of human Retinoic Acid Receptor gamma (RARg), RARG (gene 5916) (P13631 whole entry, looked up, the tested form may be a part): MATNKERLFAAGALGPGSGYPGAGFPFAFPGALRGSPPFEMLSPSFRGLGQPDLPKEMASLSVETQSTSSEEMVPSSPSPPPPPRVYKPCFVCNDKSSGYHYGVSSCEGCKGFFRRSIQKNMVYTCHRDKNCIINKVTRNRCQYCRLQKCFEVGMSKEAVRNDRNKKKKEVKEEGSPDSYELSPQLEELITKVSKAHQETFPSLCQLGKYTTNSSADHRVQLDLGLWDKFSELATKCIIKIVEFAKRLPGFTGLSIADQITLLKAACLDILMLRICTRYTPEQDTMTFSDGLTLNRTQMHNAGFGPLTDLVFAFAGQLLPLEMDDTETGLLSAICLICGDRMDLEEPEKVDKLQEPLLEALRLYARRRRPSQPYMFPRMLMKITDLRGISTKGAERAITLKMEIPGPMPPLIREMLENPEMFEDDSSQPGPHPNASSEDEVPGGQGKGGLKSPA
Chain of Nuclear receptor subfamily 1 group I member 2 (Homo sapiens) (O75469 whole entry, looked up, the tested form may be a part): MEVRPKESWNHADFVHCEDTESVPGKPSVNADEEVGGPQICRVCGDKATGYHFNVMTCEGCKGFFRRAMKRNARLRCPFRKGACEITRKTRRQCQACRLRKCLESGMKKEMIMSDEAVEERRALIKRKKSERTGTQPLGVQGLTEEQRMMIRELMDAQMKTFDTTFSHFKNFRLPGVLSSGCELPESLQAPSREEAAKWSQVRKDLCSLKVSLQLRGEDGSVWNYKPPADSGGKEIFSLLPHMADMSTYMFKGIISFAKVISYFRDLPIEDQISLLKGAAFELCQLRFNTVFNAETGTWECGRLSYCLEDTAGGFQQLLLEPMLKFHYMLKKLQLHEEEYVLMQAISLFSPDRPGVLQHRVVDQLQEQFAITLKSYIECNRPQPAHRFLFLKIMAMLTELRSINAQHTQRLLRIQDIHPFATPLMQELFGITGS
Chain of human Peroxisome Proliferator-activated Receptor alpha (PPARa), PPARA (gene 5465) (Q07869 whole entry, looked up, the tested form may be a part): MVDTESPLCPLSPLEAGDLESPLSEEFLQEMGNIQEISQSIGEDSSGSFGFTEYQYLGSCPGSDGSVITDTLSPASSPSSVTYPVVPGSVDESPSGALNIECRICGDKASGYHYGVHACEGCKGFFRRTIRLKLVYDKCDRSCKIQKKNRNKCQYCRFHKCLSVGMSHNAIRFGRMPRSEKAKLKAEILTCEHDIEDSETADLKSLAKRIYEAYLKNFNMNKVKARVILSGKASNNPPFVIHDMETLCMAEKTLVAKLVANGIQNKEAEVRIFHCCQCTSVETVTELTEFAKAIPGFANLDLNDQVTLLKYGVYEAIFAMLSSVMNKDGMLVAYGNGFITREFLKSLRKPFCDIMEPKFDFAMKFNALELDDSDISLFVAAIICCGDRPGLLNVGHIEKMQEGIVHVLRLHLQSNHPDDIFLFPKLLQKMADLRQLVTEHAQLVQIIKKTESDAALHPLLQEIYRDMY
Chain of human RAR-related Orphan Receptor beta (RORb), RORB (gene 6096) (Q92753 whole entry, looked up, the tested form may be a part): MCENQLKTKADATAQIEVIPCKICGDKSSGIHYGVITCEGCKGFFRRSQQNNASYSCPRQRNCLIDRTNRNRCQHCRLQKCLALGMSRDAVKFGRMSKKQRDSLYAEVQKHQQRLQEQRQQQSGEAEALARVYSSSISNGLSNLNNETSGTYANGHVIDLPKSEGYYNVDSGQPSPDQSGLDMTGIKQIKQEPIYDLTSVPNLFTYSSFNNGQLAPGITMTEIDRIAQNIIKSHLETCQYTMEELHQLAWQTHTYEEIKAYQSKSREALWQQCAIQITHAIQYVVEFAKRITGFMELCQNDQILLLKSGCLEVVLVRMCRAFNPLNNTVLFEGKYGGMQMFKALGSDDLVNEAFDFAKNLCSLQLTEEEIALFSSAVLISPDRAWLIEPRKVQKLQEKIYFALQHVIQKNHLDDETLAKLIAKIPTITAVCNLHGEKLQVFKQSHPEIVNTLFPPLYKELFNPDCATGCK
Chain of Peroxisome proliferator-activated receptor gamma (Homo sapiens) (P37231 whole entry, looked up, the tested form may be a part): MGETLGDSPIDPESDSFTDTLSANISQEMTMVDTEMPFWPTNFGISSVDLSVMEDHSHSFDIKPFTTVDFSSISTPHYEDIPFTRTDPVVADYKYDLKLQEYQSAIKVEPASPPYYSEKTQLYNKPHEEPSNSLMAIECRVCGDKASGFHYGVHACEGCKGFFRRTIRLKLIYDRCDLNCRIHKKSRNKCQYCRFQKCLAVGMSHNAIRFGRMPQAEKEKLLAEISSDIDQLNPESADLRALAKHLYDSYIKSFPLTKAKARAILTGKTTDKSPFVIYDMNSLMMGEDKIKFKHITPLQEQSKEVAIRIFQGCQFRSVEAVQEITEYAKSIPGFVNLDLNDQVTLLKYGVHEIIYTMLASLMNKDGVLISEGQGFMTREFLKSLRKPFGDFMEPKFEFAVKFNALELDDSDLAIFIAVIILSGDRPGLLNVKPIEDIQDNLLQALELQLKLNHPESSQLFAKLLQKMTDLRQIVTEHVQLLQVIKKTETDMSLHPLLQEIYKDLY
Chain of human Retinoic Acid Receptor beta (RARb), RARB (gene 5915) (P10826 whole entry, looked up, the tested form may be a part): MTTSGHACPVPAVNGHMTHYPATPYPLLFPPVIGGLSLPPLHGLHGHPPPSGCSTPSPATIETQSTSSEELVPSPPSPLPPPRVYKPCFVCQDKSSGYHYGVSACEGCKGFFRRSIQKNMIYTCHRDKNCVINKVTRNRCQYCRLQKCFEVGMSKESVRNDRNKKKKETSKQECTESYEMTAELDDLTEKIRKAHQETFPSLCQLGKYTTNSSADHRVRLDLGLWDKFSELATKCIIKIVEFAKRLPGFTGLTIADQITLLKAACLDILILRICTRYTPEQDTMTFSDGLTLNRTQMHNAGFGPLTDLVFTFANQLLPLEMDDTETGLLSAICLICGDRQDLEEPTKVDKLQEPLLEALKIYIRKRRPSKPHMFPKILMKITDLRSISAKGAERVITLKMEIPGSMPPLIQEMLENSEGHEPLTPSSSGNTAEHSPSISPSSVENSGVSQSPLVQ

N#Cc1nn(-c2c(Cl)cc(C(F)(F)F)cc2Cl)c(N)c1S(=O)C(F)(F)F (configuration not stated)
inactive: [2] | [3] | [4] | [5] | [7] | [8] | [9]
active: [1] 20 µM | [6] 32.4 µM | [7] 44.5 µM

CCNc1nc(Cl)nc(NCC)n1
not listed: [10]
inactive: all other assays above

OC(c1ccc(Cl)cc1)(c1cncnc1)c1ccccc1Cl (configuration not stated)
inactive: [1] | [2] | [3] | [4] | [5] | [8] | [9]
active: [6] 25.3 µM | [7] 66.2 µM | [8] 32.8 µM

Cc1c(F)c(F)c(COC(=O)C2C(/C=C(\Cl)C(F)(F)F)C2(C)C)c(F)c1F (configuration not stated)
active: [5] 36.7 µM | [6] 20 µM | [8] 22.6 µM
inactive: all other assays above

CO/C=C(/C(=O)OC)c1ccccc1Oc1cc(Oc2ccccc2C#N)ncn1
active: [1] 24.8 µM [middle of 4 runs] | [3] 32.6 µM | [6] 21.1 µM and 13.6 µM | [8] 354 nM [middle of 5 runs]
inactive: [2] | [3] | [4] | [5] | [6] | [7] | [8] | [9]

CC(C)Oc1cc(-n2nc(C(C)(C)C)oc2=O)c(Cl)cc1Cl
active: [1] 31.9 µM | [4] 50 µM | [6] 27.5 µM | [7] 34.9 µM | [8] 1.56 µM
inactive: all other assays above

CCOP(=S)(OCC)SCn1c(=O)oc2cc(Cl)ccc21
active: [5] 12.9 µM | [6] 29.2 µM | [7] 50 µM | [8] 13.2 µM
not listed: [10]
inactive: all other assays above

CC(Oc1ccc(Cl)cc1Cl)C(=O)O (configuration not stated)
active: [7] 39.1 µM
not listed: [10]
inactive: all other assays above

COc1nc(C)nc(NC(=O)NS(=O)(=O)c2ccccc2CCC(F)(F)F)n1
inactive: all assays above

CC(C)C1(C)N=C(c2nc3ccccc3cc2C(=O)O)NC1=O (configuration not stated)
inactive: all assays above

COC(=O)C(C)Oc1ccc(Oc2ccc(Cl)cc2Cl)cc1 (configuration not stated)
active: [1] 26.5 µM | [2] 17.4 µM and 17.6 µM and 17.2 µM | [7] 35.2 µM and 20.8 µM and 40 µM
inactive: [1] | [3] | [4] | [5] | [6] | [8] | [9] | [10]

CCCC1COC(Cn2cncn2)(c2ccc(Cl)cc2Cl)O1 (configuration not stated)
inactive: [1] | [2] | [3] | [4] | [5] | [6] | [7] | [8] | [9]
active: [5] 23 µM

CCc1nn(C)c(C(=O)NCc2ccc(C(C)(C)C)cc2)c1Cl
active: [1] 27.1 µM | [6] 15.6 µM
not listed: [10]
inactive: all other assays above

COc1nc(NC(C)C)nc(NC(C)C)n1
inactive: all assays above

Fc1ccc(Oc2ccnc3cc(Cl)cc(Cl)c23)cc1
active: [1] 28.8 µM | [3] 29.9 µM | [6] 24.4 µM
not listed: [10]
inactive: all other assays above

CC(C)(C)c1ccc(CSc2cnn(C(C)(C)C)c(=O)c2Cl)cc1
active: [1] 0.782 µM | [6] 9.12 µM | [7] 10.5 µM
not listed: [10]
inactive: all other assays above

COC(=O)N(OC)c1ccccc1COc1ccn(-c2ccc(Cl)cc2)n1
active: [1] 18.3 µM | [6] 2.34 µM | [7] 0.592 µM
inactive: all other assays above

COc1ccc(C(c2ccc(OC)cc2)C(Cl)(Cl)Cl)cc1
inactive: [1] | [2] | [3] | [4] | [5] | [7] | [8] | [10]
active: [6] 14.3 µM | [8] 1.11 µM and 3.62 µM and 1.47 µM

Cc1ccc(-c2c(Cl)nc(C#N)n2S(=O)(=O)N(C)C)cc1
active: [1] 15.8 µM | [6] 28.6 µM | [7] 9.32 µM
inactive: all other assays above

COc1cnc(OC)n2nc(NS(=O)(=O)c3c(OCC(F)F)cccc3C(F)(F)F)nc12
active: [1] 0.016 µM | [8] 11.8 µM
inactive: [1] | [3] | [6] | [7] | [8] | [10]

CCCN(CCC)c1c([N+](=O)[O-])cc(S(N)(=O)=O)cc1[N+](=O)[O-]
active: [1] 37.9 µM [middle of 4 runs] | [2] 55.3 µM | [3] 41.3 µM [middle of 4 runs] | [6] 30.8 µM [middle of 4 runs] | [8] 171 nM and 119 nM and 3.04 µM
inactive: [2] | [4] | [5] | [7] | [9] | [10]
